Mito fusion act = blocks mitochondrial division or promotes mitochondrial fusion | S. cerevisiae fusion-defective mutant growth rescue, CellTiterGlo 48 h | Potency, µM (top dose mostly 46.1 µM), inactives show at the top dose growth rescue (activation), hits mostly activators | 0.23% of 320,000 active | AID 485298; also: % of control where 0% means no effect; nearly all actives have a fitted effect of over 45% in size
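Read-out: ATP-based luminescence (CellTiterGlo, 10 min ambient) reporting growth of fusion-defective ts yeast after 48 hours at 37C on glycerol/ethanol YPEG medium in the presence of compound.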
VP16 counter = Gal4-VP16 reporter inhibition counter-screen. Drosophila S2 Gal4-VP16 UAS-luciferase, luminescence, 20 h. AID 2546. 3.5% of 310,000 active. Potency, µM (series often up to 53.6 µM), for inactives: at the top dose activity, negative = inhibition, actives largely listed as inhibitors;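 also: Gal4-VP16 expression switched on by copper sulfate through the metallothionein promoter; % is scaled to controls: 0 for no effect and ±100 for the full control effect; nearly all actives have a fitted effect of over 50% in size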
a7 integrin act = activators of alpha7 integrin expression for muscular dystrophy. alpha7betagal myoblasts, beta-gal FDG fluorescence, 48 h. Potency, µM (highest dose often 38.3 µM), for the others: top-dose activation, hits mostly activators. 0.064% of 350,000 active. AID 624291;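 also: 100% = response of the positive control SU9516; nearly all actives have a fitted effect of over 60% in size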
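Alpha7betagal+/- myoblasts (passage 13) were plated 16-24 hr, then exposed to compounds (1:260 dilution of DMSO stock) for 48 hours at 37C. After MPER lysis, β-galactosidase reporter activity was read as FDG fluorescence (ex 480/em 540) after 30 minutes.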
uPA generation = inhibitors of cell surface uPA generation. cell surface uPA generation assay, qHTS. Potency, µM (doses to about 38.3 µM), for inactives: top-dose activity change, negative = inhibition, actives largely listed as inhibitors. 0.31% of 330,000 active. AID 540303; active = well fitted inhibition curve with a large enough effect; inconclusive = small, poorly fitted or top-dose-only effect; inactive = no such curve, though single readings can be large or run the other way; tested in mouse RAW 264.7 cells; also: % is scaled to controls: 0 for no effect and ±100 for the full control effect; nearly all actives have a fitted effect of over 55% in size
RORgamma inh = blocks mouse ROR gamma transcriptional activity; P51450; Drosophila S2 Gal4-RORgamma UAS-luciferase reporter, 20 h; Potency, µM (series often up to 53.6 µM), for inactives: at the top dose activity change, negative = inhibition, most hits filed as inhibitors; 5.4% of 310,000 active; also: % is scaled to controls: 0 for no effect and ±100 for the full control effect; nearly all actives have a fitted effect of over 60% in size
Target sequence (P51450 whole entry, looked up, the tested form may be a part): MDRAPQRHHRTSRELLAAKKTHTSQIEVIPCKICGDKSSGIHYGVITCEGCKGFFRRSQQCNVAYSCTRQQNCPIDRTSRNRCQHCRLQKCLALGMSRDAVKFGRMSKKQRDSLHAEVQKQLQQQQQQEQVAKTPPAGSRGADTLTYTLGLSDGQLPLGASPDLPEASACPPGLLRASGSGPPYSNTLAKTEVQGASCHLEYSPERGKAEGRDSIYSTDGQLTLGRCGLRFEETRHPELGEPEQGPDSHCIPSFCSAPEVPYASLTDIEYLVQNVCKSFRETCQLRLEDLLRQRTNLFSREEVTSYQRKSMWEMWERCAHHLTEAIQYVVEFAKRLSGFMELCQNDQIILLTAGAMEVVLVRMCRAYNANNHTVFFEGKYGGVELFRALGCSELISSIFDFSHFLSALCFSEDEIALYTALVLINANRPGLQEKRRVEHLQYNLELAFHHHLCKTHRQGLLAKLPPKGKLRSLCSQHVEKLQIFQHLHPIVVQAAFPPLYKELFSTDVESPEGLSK
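Read-out: Photinus luciferase luminescence; inhibitors lower reporter signal. Insect Schneider cells with Gal4-ROR gamma fusion under metallothionein promoter, UAS reporter; 700 uM final copper sulfate induction, 20 hr, ambient temperature.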
BCR signal inh = chronic active BCR signaling inhibition | ABC-DLBCL IkBa-CBG/CBR reporter, luminescence ratio, 4 h | 0.05% of 340,000 active | Potency, µM (highest dose often 46.1 µM), for the others: at the top dose activity change, negative = inhibition, hits mostly inhibitors; active = well fitted inhibition curve with a large enough effect in the signal ratio, with a control signal flat, not every such curve was filed as active; inconclusive = small, poorly fitted or top-dose-only effect, or effect the other way, or a change in a side signal; the % refers to the signal ratio;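 also: plate controls were basal doxycycline-induced cells for no effect and cells given 10 µM MG132 for full effect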
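Concentration-response series (up to 46 uM) were applied to TMD8 dual-reporter cells for 4 h at 37C with doxycycline. Green/red ratio, after filter-overlap correction, defined %Activity; red signal alone was normalised to basal cells and zero luminescence.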
Starred values were filed as active, the others as inactive; ? = inconclusive; nt = not tested or not shown; [ ] = another dose, or the depositor's remark. Compounds with a hit are over-represented: about 5.5% of the library has one in this group of screens. Unless noted, calls follow the shape of the dose curve; as a rule, active = well fitted curve in the direction sought with a large enough effect; inconclusive = small, poorly fitted or top-dose-only effect, or another doubt; inactive = no such curve, though single readings can be large; an effect the other way counts as inactive or inconclusive. Potency is read from the fitted curve at half-maximal effect.

SMILES	Mito fusion act	VP16 counter	a7 integrin act	uPA generation	RORgamma inh	BCR signal inh
Cc1ccc(C2Oc3ccccc3C3=C2C(c2cccs2)n2ncnc2N3)cc1 (centres undefined)	4%	?	-25%	-7%	11µM*	?
COc1ccc(-c2cc(-c3ccccc3O)[nH]n2)cc1OC	-8%	?	21%	-3%	7.1µM*	?
Cc1ccc(-n2c(C)nc3ncnc(-c4ccccc4)c32)cc1	-3%	-1%	-9%	-3%	?	?
CN(C)c1ccc(/C=N/n2ncc3ccccc32)cc1	1%	7.1µM*	6%	-25%	0.71µM*	-3%
CNC(=S)N/N=C/c1c(C)c(C(=O)c2ccc(F)cc2)n2ccccc12	-11%	7.9µM*	1%	-1%	5µM*	-6%
CCN(CC(=O)Nc1cccc(OC)c1)C(=O)c1ccco1	7%	-26%	-1%	4%	-10%	?
Cc1cc(SCC(=O)c2cccs2)n2nc(C)c(-c3ccc(Cl)cc3)c2n1	5%	?	20%	-2%	1µM*	?
CC(C)c1ccc(N2C=Nc3ccc(C(C)C)cc3C2)cc1	3%	?	-13%	-3%	7.9µM*	?
C/C(CCc1ccccc1)=N\NC(=O)c1ccccc1[N+](=O)[O-]	-5%	-4%	3%	9%	-16%	?
COc1ccccc1CCn1c(=O)c(-c2cc(F)cc(F)c2)nc2cncnc21	nt	6%	nt	nt	-11%	nt
C=CC(C)(C)c1c(O)c(CC=C(C)C)c(O)c2c(=O)c3ccc(O)c(O)c3oc12	nt	nt	-42%	11µM*	nt	nt
Cc1cnc(CNc2ccnc(-c3ccccc3Cl)n2)cn1	nt	-11%	nt	nt	8%	nt
COc1ccc(OCCC(=O)NCCN2CCOCC2)cc1	5%	-2%	2%	3%	0%	3%
CSc1ccccc1NC(=O)C(C)N(C)CC(=O)N1CCN(Cc2ccccc2)CC1 (centres undefined)	nt	nt	-27%	-2%	nt	nt
CN(C)c1cccc(C(=O)NNC(=S)NC2CC3CCC2C3)c1 (centres undefined)	2%	-14%	-20%	6%	4µM*	?
O=C(N/N=C/c1cc(Cl)ccc1O)c1ccc(Br)cc1	-3%	?	1%	-12%	2.8µM*	3%
CCOc1cc2[nH]c(=S)n(C(C)C)c(=O)c2cc1OCC	-3%	7.1µM*	-10%	3%	2µM*	?
CC[C@]12c3[nH]c4ccc(OC)cc4c3CCN1C(=O)C(CC(=O)NCCN1CCOCC1)C[C@@H]2C(=O)N1CCN(C(=O)c2ccco2)CC1 (some centres undefined)	nt	nt	-8%	12%	nt	3%
O=C(N/N=C\c1cn(-c2ccccc2)nc1-c1ccccc1)c1ccc2c(c1)OCO2	-11%	?	-22%	5%	1.8µM*	?
NC(=S)N/N=C/c1ccc(/C=N/NC(N)=S)cc1	-4%	-6%	-20%	9%	-16%	-4%
COc1ccccc1NC(=S)NNC(=O)c1nn(C)c(C)c1Cl	-1%	17%	17%	2%	19%	?
O=C(Nc1nnc(-c2ccc(Cl)s2)o1)C1CC1	-6%	-7%	-9%	-1%	-2%	?
COC(=O)c1sc(-c2cccs2)cc1NC(=O)/C=C/C(=O)O	0%	?	-42%	-12%	-90%	?
NS(=O)(=O)c1cc(C(=O)Nc2ccc3c(c2)CCC3)ccc1Cl	0%	?	13%	1%	-33%	?
COc1ccccc1-c1nc2ccccc2nc1-c1ccccc1	22%	8%	?	8%	3%	8%
SMILES	Mito fusion act	VP16 counter	a7 integrin act	uPA generation	RORgamma inh	BCR signal inh
C[C@H](NC(=O)c1[nH]cnc1C(=O)N[C@H](C)c1ccccc1)c1ccccc1	10%	nt	11%	-6%	nt	?
CN(C(=O)c1ccc(OCC=C(c2ccccc2)c2ccccc2)cc1)c1ccccc1I	nt	-10%	nt	nt	-14%	nt
O=C(O)c1cc(-c2ccc3c(c2)OCCO3)n[nH]1	1%	-26%	-5%	-2%	-30%	-1%
S=C1NCN(C2CCCCC2)CN1CCc1ccccc1	-1%	4µM*	1%	5%	2.8µM*	1%
CCN(CC)CCNC(=O)C12CC3CC(CC(C3)C1)C2	-2%	2%	-8%	2%	9%	-15%
COc1ccccc1CNC(=O)c1ccc2nc3[nH]c4ccccc4c3nc2c1	-4%	?	-35%	-6%	26%	?
COc1ccccc1N1CCN(C(=S)Nc2ccc(F)cc2)CC1	-9%	?	25%	-7%	11µM*	-9%
CCn1c(=O)c(C(=O)NCc2ccc(OC)cc2)c(O)c2ccccc21	9%	?	5%	4%	-12%	?
O=C(NC(=S)NNC(=O)c1ccco1)c1ccc(Br)cc1	-35%	?	-21%	-2%	13µM*	-17%
Cc1c(NC(=O)/C=C/c2ccc(S(=O)(=O)N3CCOCC3)cc2)c(=O)n(-c2ccccc2)n1C	-4%	10%	-4%	-2%	39%	-10%
CC(C)Oc1ccc(CNC(=S)N/N=C/c2cccnc2)cc1	-8%	13µM*	11%	-11%	4µM*	?
Cc1nc(SCC(=O)c2ccccc2)c(C#N)c(-c2ccco2)c1C(=O)NCc1ccco1	6%	5µM*	-32%	-1%	5.6µM*	?
CCC(=O)O[C@@]1(C(=O)SCF)[C@@H](C)C[C@H]2[C@@H]3C[C@@H](F)C4=CC(=O)C=C[C@@]4(C)[C@]3(F)[C@@H](O)C[C@]21C	nt	-4%[17 µM]	nt	nt	-23%[2.98 µM]	nt
N/C(Cc1ccc([N+](=O)[O-])cc1)=N\OC(=O)CC1CCCCC1	-23%	13µM*	-5%	-4%	13µM*	-1%
CCCn1c(C2CCCN2c2nc(-c3cccc(Br)c3)cs2)nc2cc(Cl)c(Cl)cc21 (centres undefined)	-7%	5.6µM*	3%	0%	2.5µM*	13%
CCN(CC)C(=S)SCc1csc(CC(=O)Nc2ccccc2C)n1	-5%	-22%	0%	5%	11µM*	5%
COc1ccc(/C(C)=N/NC(=O)c2ccncc2)cc1	3%	-8%	?	-4%	-18%	1%
CC(C(=O)Nc1nc2ccccc2[nH]1)N1C(=O)C2CC=CCC2C1=O (centres undefined)	0%	-6%	44%	2%	10µM*	2%
Cc1ccc(O)c(N=Nc2ccc(S(=O)(=O)N3CCOCC3)cc2)c1	7%	-6%	17%	7%	25%	-3%
COC(=O)C1=C(C)NC(C)=C(C(=O)OC)C1c1ccccc1OCc1c(C)no[n+]1[O-]	8%	3%	2.8µM*	-16%	23%	-16%
COc1cccc(N=Nc2ccc3cccnc3c2O)c1	24%	0.89µM*	-5%	?	0.56µM*	-2%
CC(C)=CCC[C@](C)(O[C@@H]1O[C@H](CO[C@@H]2OC[C@@H](O)[C@H](O)[C@H]2O)[C@@H](O)[C@H](O)[C@H]1O)C1CC[C@]2(C)C1[C@H](O)CC1[C@@]3(C)CC[C@H](O[C@@H]4O[C@H](CO)[C@@H](O)[C@H](O)[C@H]4O)C(C)(C)C3CC[C@]12C (some centres undefined)	nt	nt	-15%	-4%	nt	?
CCC(C)C(=O)Nc1nccs1 (centres undefined)	-5%	18µM*	0%	2%	5.6µM*	?
CCC(Sc1nc2ccccc2c2nc(-c3ccccc3)nn12)C(=O)Nc1cccc(OC)c1 (centres undefined)	nt	nt	nt	nt	nt	16%
